# Assay results: the supplement of paper PMC3334620
# Over roughly 33,000 sequences, “E-score (-0.5 to 0.5)” has its median near -0.054; the highest 2% begin near 0.35. Many of the other results were omitted from the sample, so the highest values are more common in it than they were.
# Target: T1, Stb5 (UniProt P38699)
# T1 sequence: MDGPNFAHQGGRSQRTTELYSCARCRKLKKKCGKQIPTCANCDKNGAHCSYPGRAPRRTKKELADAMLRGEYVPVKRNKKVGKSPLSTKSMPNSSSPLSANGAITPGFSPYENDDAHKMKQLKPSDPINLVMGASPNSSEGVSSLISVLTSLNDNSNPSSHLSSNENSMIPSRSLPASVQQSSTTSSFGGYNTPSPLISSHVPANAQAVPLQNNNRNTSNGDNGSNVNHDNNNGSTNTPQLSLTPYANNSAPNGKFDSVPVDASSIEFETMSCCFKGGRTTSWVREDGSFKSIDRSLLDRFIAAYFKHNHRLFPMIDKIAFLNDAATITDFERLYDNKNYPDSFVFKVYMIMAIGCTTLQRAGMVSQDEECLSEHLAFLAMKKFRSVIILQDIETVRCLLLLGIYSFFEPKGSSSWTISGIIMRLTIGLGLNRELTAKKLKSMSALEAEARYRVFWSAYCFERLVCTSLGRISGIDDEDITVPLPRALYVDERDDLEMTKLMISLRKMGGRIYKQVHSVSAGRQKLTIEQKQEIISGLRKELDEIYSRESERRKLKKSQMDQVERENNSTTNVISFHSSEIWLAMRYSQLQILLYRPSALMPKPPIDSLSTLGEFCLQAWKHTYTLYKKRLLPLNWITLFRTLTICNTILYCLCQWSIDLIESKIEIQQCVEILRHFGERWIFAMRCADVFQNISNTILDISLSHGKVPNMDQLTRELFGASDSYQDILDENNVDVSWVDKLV
# Assay: PBM E-score (8-mer binding enrichment) (E-score (-0.5 to 0.5)); higher = stronger / more preferred TF binding
# Conditions: protein concentration: 200 nM; construct: GST-full length
# Method: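 Universal 'all 10-mer' protein binding microarrays (Agilent AMADID 015681) probed with GST-tagged S. cerevisiae TFs (full-length or DBD) made by in vitro transcription/translation (PURExpress), about 100-200 nM. Bound TF was detected with fluorescent anti-GST. Each ungapped 8-mer (which stands for itself and its reverse complement) is scored by the PBM enrichment score (E-score), a modified Wilcoxon-Mann-Whitney statistic from -0.5 to +0.5, computed with the Universal PBM Analysis Suite. Scale: above 0.35 generally sequence-specific binding.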
row,Sequence,PBM E-score
1,AGAGAAGC,-0.27
2,GCCCTTAC,-0.0337
3,CGAATAGC,0.0153
4,AGGTCCGG,0.382
5,CGGCTTTC,0.061
6,AAGCCCCC,0.00224
7,GCTAAGTA,-0.0566
8,GGGCCTAC,0.066
9,CGGCGGAG,0.347
10,TGGACTAA,-0.0846
11,CCCCGCCG,0.381
12,GGGTCATA,-0.00196
13,AATCGCGT,-0.00793
14,TGGTTTAA,-0.231
15,CGGCGTCA,0.384
16,CCCGCCGC,0.347
17,GACCGCGC,0.246
18,ACTCCGGA,0.355
19,AATCGCCC,-0.00317
20,ATTCTTGG,-0.0109
21,CAGACCGG,0.272
22,GGACCGAC,0.318
23,CATCGGAC,0.34
24,AGGCCTCA,-0.264
25,CCTGACTC,-0.153

row,Sequence,PBM E-score
1,AGGTCCGA,0.412
2,CCGATACA,0.28
3,GGCCGTTA,0.213
4,CTGTCCGC,0.129
5,ATTCGCAC,0.00083
6,CTGATTAC,-0.0945
7,AAACCCGT,0.318
8,AGCGCCAC,0.162
9,GAAGCGGA,0.282
10,GCATGAGC,-0.0601
11,GTTAACCA,-0.181
12,CATGCGGA,0.167
13,ACCTTTAG,0.0714
14,AATATCCC,0.291
15,AACGGGTG,0.155
16,CAGACACC,0.0808
17,ACTACCGG,0.279
18,CCCTGCAG,-0.0201
19,CCGACGCC,0.315
20,GTCCGAAA,0.259
21,GGTCCGGA,0.391
22,AGGGGTAA,-0.249
23,CGGACCTA,0.466
24,CGCGGCTA,0.3
25,CCCGCGGA,0.322

row,Sequence,PBM E-score
1,CCAAGCAA,-0.148
2,CACAACGG,0.166
3,CACCGCGA,0.37
4,AACCCGAC,0.347
5,CAGCGCAA,-0.0211
6,CACCGCCG,0.405
7,CCGGGTGA,0.179
8,CTACTACC,0.216
9,CCAGTGAG,-0.17
10,AGACTTAA,-0.288
11,ATTATCCA,-0.0234
12,ATTAAGAA,0.0289
13,GAACTCAC,-0.221
14,ACTGCTTG,-0.185
15,AACATGGT,-0.217
16,GGGCGGAC,0.408
17,AGATTCAA,-0.16
18,CATACCGG,0.193
19,CGCCAGGA,-0.17
20,CGTCCGGA,0.153
21,CGAAGGAA,-0.188
22,TACACCTA,-0.109
23,CGGTGGTA,0.441
24,AACGCCTC,-0.064
25,ACCGGCAA,0.241

row,Sequence,PBM E-score
1,AGTTGTAC,0.0567
2,ACGCCGGC,0.389
3,AACACCGA,0.479
4,CCAATTCA,-0.261
5,CCGCGCGA,0.168
6,ACGATATG,-0.0261
7,TCGCGCAA,-0.136
8,GATGCAGC,0.0949
9,TCTGCAGA,0.00207
10,ATTACCGA,0.38
11,ACATACCG,0.28
12,CAACACCG,0.408
13,TTTCAAAA,-0.0616
14,GCGGTGTA,0.421
15,ACCGCCAG,0.368
16,AGGAGACA,-0.131
17,CGGGAGGC,-0.136
18,GGCGAGTA,-0.101
19,TAGGCCGA,0.125
20,TAAAAAGA,0.046
21,AGCGAGTC,-0.132
22,AATCCCCG,0.452
23,AAGTCCGA,0.459
24,AAAACACT,0.0252
25,AGAACTTA,-0.169

row,Sequence,PBM E-score
1,CCCTCACC,-0.225
2,AAAAAGCT,-0.205
3,CCTATGCA,-0.158
4,ACCGTCCA,0.242
5,CGGGGGCA,0.275
6,AGGCGGTA,0.287
7,AACGGAGT,0.378
8,ATCTCCCG,0.124
9,CGCCGACG,0.395
10,CCACACGC,-0.0412
11,CAAGAGAC,-0.146
12,CAAACACG,-0.114
13,GGGTTATA,0.257
14,AGCAGTTA,-0.194
15,CGGTCGGC,0.352
16,GGAGTTAA,0.398
17,CGGGGGTA,0.451
18,CCCGCACG,0.325
19,AGTGTAAC,-0.175
20,CGCACCTC,-0.0539
21,AATCGGTC,0.234
22,CTTGCCAC,-0.0929
23,ACGACGGA,0.227
24,AAAGACCG,0.448
25,ACCCGATC,0.19

row,Sequence,PBM E-score
1,CGGACATC,0.256
2,CCATTGCG,0.116
3,AGCGGCCG,0.252
4,ACGGGCAG,-0.0575
5,CAACGAAC,0.079
6,ACTTGCAT,0.0144
7,CACCGCTC,0.402
8,GGGGGTGA,-0.123
9,CAGCCGCG,0.0138
10,CGGCAGTA,0.4
11,CCGACAAG,0.266
12,AGTGCCAC,-0.251
13,AAGCCCTG,-0.101
14,AAAGTAAG,-0.119
15,AGGAAGTA,0.0105
16,AGGCTCTA,-0.0942
17,ATCCGACA,0.283
18,ATCGGTGC,0.324
19,TACCGCCA,0.323
20,GCGTCATA,-0.0207
21,AAGAGTGC,-0.0116
22,GTCCCGAA,0.121
23,CCCGTCGC,0.25
24,CGGGAGTA,0.417
25,AGCACCGA,0.476

row,Sequence,PBM E-score
1,AAATCGCG,-0.0128
2,AGTCCGCA,0.323
3,CAAAGTGG,-0.254
4,CGCAGTTC,0.00085
5,CATGTGGG,-0.114
6,CGAAGTTC,-0.147
7,ATTTCACA,-0.157
8,CCACCTTC,-0.199
9,GTCTTCCA,-0.125
10,ACTCCGAG,0.202
11,CCCTCCGA,0.0129
12,ATAAACCC,0.373
13,ACCTGAAA,-0.098
14,GTACTCCA,-0.229
15,CTCCTGTC,-0.26
16,GCGCTAGA,0.112
17,TCCACCGA,0.176
18,ACGACGGC,0.146
19,CTCACCGA,0.248
20,CGAGTGTC,-0.0644
21,GGGGGGTA,0.0523
22,AGGCGGAC,0.356
23,ATGCCGGC,0.301
24,GAGCTCAA,0.0147
25,GACCTCTC,-0.126

row,Sequence,PBM E-score
1,GCCGCCAA,0.24
2,ACCTCCGG,0.372
3,TGCGGACA,0.286
4,CAATCCGG,0.167
5,CTATTCCC,0.136
6,GGGTCCGA,0.332
7,CGGTATCC,0.211
8,CACTGCTC,-0.117
9,GACAACTA,-0.06
10,ATAACGAG,-0.103
11,CCGCCGAA,0.347
12,ACGGTACG,0.214
13,CGGCGCCG,0.309
14,ACCGGCGC,0.336
15,AATACCAG,-0.007
16,CGTCGGTA,0.357
17,ATAAACCA,-0.078
18,CGAAAGAG,-0.0144
19,TACCGCTA,0.306
20,GCCATACA,-0.138
21,AAGAAGTA,-0.102
22,CACCGGAG,0.379
23,AGCGGACG,0.284
24,CAAGCGGC,0.379
25,CCCCCGTC,0.233

row,Sequence,PBM E-score
1,CACCGATG,0.357
2,AAACCCCT,0.153
3,CTCTATGA,-0.245
4,ATTTGCAC,-0.273
5,GGTGCCGA,0.292
6,AACGCCGA,0.456
7,AAAAGGGT,-0.27
8,AAACCGCT,0.0494
9,AGCGCCCG,0.198
10,AGCGCCGC,0.41
11,ACGCCGTC,0.405
12,CGCTGCCC,-0.0156
13,GGGCGGTA,0.346
14,CCGACGAC,0.312
15,CGCCGCGC,0.368
16,TACACCAA,-0.128
17,AAATCCGT,0.281
18,AACGTTGT,-0.107
19,ACACCGCG,0.444
